Values without a mark were called inactive.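 Rule for the calls: active = GFP response vs DMSO above 150% with enough events counted; inconclusive = fewer than 70 events counted for a yeast strain; inactive = the rest.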

The assay is described as follows: yeast MEP2-GFP fusion level changes, TOR pathway – flow cytometry, third cherry pick, S. cerevisiae, confirmation (AID 504321).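 Note: median per-cell GFP fluorescence by flow cytometry across all yeast cells; ratio of sample to DMSO median GFP so 100% equals the DMSO level.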 The following applies: S. cerevisiae MEP2-GFP strain, 3 h, at 10 µM, stronger effect = higher value. For orientation: In flow cytometry, cells or beads pass a laser one at a time.
On to `CCN1CCN(c2ncnc3ccc(Br)cc23)CC1`, for which the GFP response vs DMSO is 112%. With `CN(C)C(=O)Oc1ccnc2cc(Cl)ccc12` the figure was 108%; with `C/C(O)=C(\C#N)C(=O)Nc1cc(Br)ccc1Br`, 112%; with `CN1CCN(c2ncnc3ccc(Br)cc23)CC1`, 101%. Take `CN(C)C(=O)Oc1ccc(Cl)c2cccnc12`: the GFP response vs DMSO is 110%. As to `Cc1ccc2c(c1N)C(=O)c1ccccc1C2=O`, the GFP response vs DMSO is 103%.

Values taken from PubChem BioAssay AID504321 (NMMLSC, 2011).
